{"source": "ChEMBL document CHEMBL1157539", "about": "“Thousands of chemical starting points for antimalarial lead identification” (Nature, 2010)", "assay_type_in_all_cases": "functional", "key": {"Plasmodium falciparum [1]": {"test_system": "Plasmodium falciparum", "test": "GSK_TCMDC: Inhibition of Plasmodium falciparum 3D7 in whole red blood cells, using parasite LDH activity as an index of growth. Test compounds present at 2uM"}, "Plasmodium falciparum [2]": {"test_system": "Plasmodium falciparum", "test": "GSK_TCMDC: Inhibition of Plasmodium falciparum Dd2 in whole red blood cells, using parasite LDH activity as an index of growth. Test compounds present at 2uM"}, "HepG2": {"test_system": "HepG2", "test": "GSK_TCMDC: Percent inhibition of human HepG2 cell line. Test compounds present at 10uM."}}}
{"smiles": "O=c1[nH]nc(-c2ccc(N3CCCC3)c([N+](=O)[O-])c2)c2ccccc12", "values": [{"measurement": "Inhibition", "setting": "Plasmodium falciparum [1]", "result": 100, "unit": "%"}, {"measurement": "Inhibition", "setting": "Plasmodium falciparum [2]", "result": 39, "unit": "%"}, {"measurement": "Inhibition", "setting": "HepG2", "result": 2, "unit": "%"}]}
{"smiles": "COc1ccc2cc(C=NNc3nc4ccccc4[nH]3)c(Cl)nc2c1", "values": [{"measurement": "Inhibition", "setting": "Plasmodium falciparum [1]", "result": 100, "unit": "%"}, {"measurement": "Inhibition", "setting": "Plasmodium falciparum [2]", "result": 90, "unit": "%"}, {"measurement": "Inhibition", "setting": "HepG2", "result": 2, "unit": "%"}]}
{"smiles": "COc1cccc(-c2cc(-c3ccc(NC(=O)c4ccccc4)cc3)c3c(N)ncnc3n2)c1", "values": [{"measurement": "Inhibition", "setting": "Plasmodium falciparum [1]", "result": 99, "unit": "%"}, {"measurement": "Inhibition", "setting": "Plasmodium falciparum [2]", "result": 98, "unit": "%"}, {"measurement": "Inhibition", "setting": "HepG2", "result": 0, "unit": "%"}]}
{"smiles": "Cc1cc(NCC(C)C)c2[nH]nc(-c3ccccc3)c2n1", "values": [{"measurement": "Inhibition", "setting": "Plasmodium falciparum [1]", "result": 99, "unit": "%"}, {"measurement": "Inhibition", "setting": "Plasmodium falciparum [2]", "result": 30, "unit": "%"}, {"measurement": "Inhibition", "setting": "HepG2", "result": 9, "unit": "%"}]}
{"smiles": "COc1ccc(CCNCCCCCCNCCc2ccc(Cl)c(Cl)c2)cc1OC.Cl", "values": [{"measurement": "Inhibition", "setting": "Plasmodium falciparum [1]", "result": 100, "unit": "%"}, {"measurement": "Inhibition", "setting": "Plasmodium falciparum [2]", "result": 10, "unit": "%"}, {"measurement": "Inhibition", "setting": "HepG2", "result": 59, "unit": "%"}]}
{"smiles": "COc1ccc(-c2ccc(CNC3Cc4ccccc4C3)cc2)cc1S(=O)(=O)NCCN1CCCC1.O=C(O)C(F)(F)F", "values": [{"measurement": "Inhibition", "setting": "Plasmodium falciparum [1]", "result": 100, "unit": "%"}, {"measurement": "Inhibition", "setting": "Plasmodium falciparum [2]", "result": 99, "unit": "%"}, {"measurement": "Inhibition", "setting": "HepG2", "result": 30, "unit": "%"}]}
{"smiles": "CN1CCCC1CCNCc1ccc(-c2ccc(CNCCc3ccccc3)cn2)cc1.O=C(O)C(F)(F)F", "note": "(stereo not given)", "values": [{"measurement": "Inhibition", "setting": "Plasmodium falciparum [1]", "result": 100, "unit": "%"}, {"measurement": "Inhibition", "setting": "Plasmodium falciparum [2]", "result": 99, "unit": "%"}, {"measurement": "Inhibition", "setting": "HepG2", "result": 25, "unit": "%"}]}
{"smiles": "COc1ccc(CNC2CCN(C)CC2)cc1-c1ccc(S(=O)(=O)NC2CCC2)c(C)c1.O=C(O)C(F)(F)F", "values": [{"measurement": "Inhibition", "setting": "Plasmodium falciparum [1]", "result": 100, "unit": "%"}, {"measurement": "Inhibition", "setting": "Plasmodium falciparum [2]", "result": 96, "unit": "%"}, {"measurement": "Inhibition", "setting": "HepG2", "result": 24, "unit": "%"}]}
{"smiles": "CCn1c(-c2nonc2N)nc2c(-c3cccc(NC(=O)Nc4ccc5c(c4)CCC5)c3)ncc(OCCCN)c21.O=C(O)C(F)(F)F", "values": [{"measurement": "Inhibition", "setting": "Plasmodium falciparum [1]", "result": 99, "unit": "%"}, {"measurement": "Inhibition", "setting": "Plasmodium falciparum [2]", "result": 94, "unit": "%"}, {"measurement": "Inhibition", "setting": "HepG2", "result": 26, "unit": "%"}]}
{"smiles": "Cc1nnsc1C(=O)Nc1cccc(-c2csc(-c3nc4ccccc4[nH]3)c2)c1", "values": [{"measurement": "Inhibition", "setting": "Plasmodium falciparum [1]", "result": 94, "unit": "%"}, {"measurement": "Inhibition", "setting": "Plasmodium falciparum [2]", "result": 50, "unit": "%"}, {"measurement": "Inhibition", "setting": "HepG2", "result": 51, "unit": "%"}]}
{"smiles": "O=C(O)/C=C/c1cccc(F)c1F", "values": [{"measurement": "Inhibition", "setting": "Plasmodium falciparum [1]", "result": 96, "unit": "%"}, {"measurement": "Inhibition", "setting": "Plasmodium falciparum [2]", "result": 1, "unit": "%"}, {"measurement": "Inhibition", "setting": "HepG2", "result": 58, "unit": "%"}]}
{"smiles": "COc1ccc(NC(=O)c2ccc3cc4ccccc4cc3c2)cc1N1CCN(C)CC1", "values": [{"measurement": "Inhibition", "setting": "Plasmodium falciparum [1]", "result": 86, "unit": "%"}, {"measurement": "Inhibition", "setting": "Plasmodium falciparum [2]", "result": 29, "unit": "%"}, {"measurement": "Inhibition", "setting": "HepG2", "result": 38, "unit": "%"}]}
{"smiles": "COc1ccc(-c2cccc(NC(=O)c3cccc(C#N)c3)c2)cc1CN1CCCN(C)CC1.O=C(O)C(F)(F)F", "values": [{"measurement": "Inhibition", "setting": "Plasmodium falciparum [1]", "result": 100, "unit": "%"}, {"measurement": "Inhibition", "setting": "Plasmodium falciparum [2]", "result": 99, "unit": "%"}, {"measurement": "Inhibition", "setting": "HepG2", "result": 22, "unit": "%"}]}
{"smiles": "CC(C)NCc1cccc(-c2cccc(-c3nc4cc(F)ccc4[nH]3)c2)c1.O=C(O)C(F)(F)F", "values": [{"measurement": "Inhibition", "setting": "Plasmodium falciparum [1]", "result": 100, "unit": "%"}, {"measurement": "Inhibition", "setting": "Plasmodium falciparum [2]", "result": 85, "unit": "%"}, {"measurement": "Inhibition", "setting": "HepG2", "result": 20, "unit": "%"}]}
{"smiles": "O=C(/C=C/c1ccc(Cl)c(Cl)c1)NC1CCC(CN2CCC(c3c[nH]c4ccncc34)CC2)CC1", "note": "(stereo not given)", "values": [{"measurement": "Inhibition", "setting": "Plasmodium falciparum [1]", "result": 100, "unit": "%"}, {"measurement": "Inhibition", "setting": "Plasmodium falciparum [2]", "result": 96, "unit": "%"}, {"measurement": "Inhibition", "setting": "HepG2", "result": 16, "unit": "%"}]}
{"smiles": "Cc1cn(CC(=O)Nc2cccc(-c3cccc(-c4nc5cc(C(F)(F)F)ccc5[nH]4)c3)c2)c(=O)[nH]c1=O", "values": [{"measurement": "Inhibition", "setting": "Plasmodium falciparum [1]", "result": 92, "unit": "%"}, {"measurement": "Inhibition", "setting": "Plasmodium falciparum [2]", "result": 51, "unit": "%"}, {"measurement": "Inhibition", "setting": "HepG2", "result": 15, "unit": "%"}]}
{"smiles": "COc1cc(C)nc2ccc(NC(=O)COCC(=O)Nc3ccc4nc(C)cc(OC)c4c3)cc12", "values": [{"measurement": "Inhibition", "setting": "Plasmodium falciparum [1]", "result": 100, "unit": "%"}, {"measurement": "Inhibition", "setting": "Plasmodium falciparum [2]", "result": 41, "unit": "%"}, {"measurement": "Inhibition", "setting": "HepG2", "result": 67, "unit": "%"}]}
{"smiles": "Br.CC[C@H]1CN2CCc3cc(OC)c(OC)cc3[C@@H]2C[C@@H]1CC1=NCCc2c1[nH]c1ccc(OCc3ccccc3)cc21", "values": [{"measurement": "Inhibition", "setting": "Plasmodium falciparum [1]", "result": 100, "unit": "%"}, {"measurement": "Inhibition", "setting": "Plasmodium falciparum [2]", "result": 89, "unit": "%"}, {"measurement": "Inhibition", "setting": "HepG2", "result": 57, "unit": "%"}]}
{"smiles": "O=C(COc1ccc(Cl)c(Cl)c1)NCCCCCN1CCCN(C(=O)Nc2ccc(Cl)c(Cl)c2)CC1.O=C(O)C(F)(F)F", "values": [{"measurement": "Inhibition", "setting": "Plasmodium falciparum [1]", "result": 93, "unit": "%"}, {"measurement": "Inhibition", "setting": "Plasmodium falciparum [2]", "result": 7, "unit": "%"}, {"measurement": "Inhibition", "setting": "HepG2", "result": 29, "unit": "%"}]}
{"smiles": "CCCCOc1cc2c(cc1OCC)C(C=Cc1ccc(Cl)cc1Cl)=NCC2.Cl", "values": [{"measurement": "Inhibition", "setting": "Plasmodium falciparum [1]", "result": 97, "unit": "%"}, {"measurement": "Inhibition", "setting": "Plasmodium falciparum [2]", "result": 95, "unit": "%"}, {"measurement": "Inhibition", "setting": "HepG2", "result": 0, "unit": "%"}]}
{"smiles": "Cc1ccc2[nH]c(C)cc(=NN=Cc3ccccc3F)c2c1", "values": [{"measurement": "Inhibition", "setting": "Plasmodium falciparum [1]", "result": 97, "unit": "%"}, {"measurement": "Inhibition", "setting": "Plasmodium falciparum [2]", "result": 100, "unit": "%"}, {"measurement": "Inhibition", "setting": "HepG2", "result": 36, "unit": "%"}]}
{"smiles": "O=C(c1cccs1)N1CCN(c2ccc([N+](=O)[O-])c(NC3CC3)c2)CC1", "values": [{"measurement": "Inhibition", "setting": "Plasmodium falciparum [1]", "result": 100, "unit": "%"}, {"measurement": "Inhibition", "setting": "Plasmodium falciparum [2]", "result": 95, "unit": "%"}, {"measurement": "Inhibition", "setting": "HepG2", "result": 0, "unit": "%"}]}
{"smiles": "Cc1nc(N)nc(N)c1OCCCCCCOc1ccccc1.Cl", "values": [{"measurement": "Inhibition", "setting": "Plasmodium falciparum [1]", "result": 95, "unit": "%"}, {"measurement": "Inhibition", "setting": "Plasmodium falciparum [2]", "result": 0, "unit": "%"}, {"measurement": "Inhibition", "setting": "HepG2", "result": 59, "unit": "%"}]}
{"smiles": "Cc1cc(CN2CCC(C(=O)Nc3ccc(-c4nc5ccccc5[nH]4)cc3)CC2)oc1C", "values": [{"measurement": "Inhibition", "setting": "Plasmodium falciparum [1]", "result": 95, "unit": "%"}, {"measurement": "Inhibition", "setting": "Plasmodium falciparum [2]", "result": 9, "unit": "%"}, {"measurement": "Inhibition", "setting": "HepG2", "result": 0, "unit": "%"}]}
{"smiles": "O=C(Nc1cccc(CN2CCN(Cc3cccc(O)c3)CC2)c1)c1cc2ccccc2s1.O=C(O)C(F)(F)F", "values": [{"measurement": "Inhibition", "setting": "Plasmodium falciparum [1]", "result": 86, "unit": "%"}, {"measurement": "Inhibition", "setting": "Plasmodium falciparum [2]", "result": 54, "unit": "%"}, {"measurement": "Inhibition", "setting": "HepG2", "result": 13, "unit": "%"}]}
